Only some compounds are listed: those with a hit (about 3.1% of all), similar ones and a draw of the others.
HIF-2a block – HIF-2a reporter inhibitors, primary screen, luminescence, 786-0 RCC cells; 786-0 RCC cells HIF-2a reporter, luciferase luminescence, overnight; inhibition, % at 18.8 µM; 0.72% of 360,000 active; AID 624352, 2012;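 active means inhibition of the luminescence signal of 40% or more relative to plate controls, in a single-dose primary screen at 18.75 µM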
Peg3 promoter – Peg3 promoter-driven luciferase inhibitors, primary screen, cell-based, HeLa, luciferase luminescence; 1.7% of 360,000 active; inhibition, % at 20 µM; AID 588405, 2011; HeLa PEG-Prom luciferase reporter, overnight;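 active means inhibition of at least 50% at 20 µM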
KKLEB tox – cytotoxicity in KKLEB CF airway cells, primary screen, cytotoxicity control for CF NF-kB inhibitor project, cell-based, uHTS, fluorescence assay plates. 0.36% of 360,000 active. KKLEB CF airway cells viability, ATPlite luminescence, overnight; hits give low values; cells stimulated with P. aeruginosa culture filtrate. AID 602141, 2011. activity change (cytotoxicity), % at 5 µM;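 active means corrected activity change at or below -50% at 5 µM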
TRPM1 prom inh – inhibitors of MITF-dependent TRPM1 promoter reporter, primary screen, cell-based, SK-MEL-5, single point, luciferase; SK-MEL-5 TRPM1 promoter luciferase, 24 h; inhibition, % at 12.5 µM; AID 488899, 2010; 0.83% of 330,000 active;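 active means mean inhibition across replicates of 60% or more, whatever share of single replicates reaches that level; inconclusive means some that reach 60%, reason not given; inactive means mean inhibition across replicates below 60%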
ABHD5-PLIN5 inh – ABHD5-PLIN5 interaction inhibitors, primary screen, cell lysate, split luciferase complementation, luminescence; Split G. princeps luciferase complementation, 4 h; Perilipin-5 (Homo sapiens) + 1-acylglycerol-3-phosphate O-acyltransferase ABHD5 (Homo …; inhibition, % at 4 µM; 0.78% of 360,000 active;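 active means inhibition above the mean inhibition across every tested compound plus 3 SD, cut at about 22% in these data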;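 further: 0% = DMSO only wells and the 100% control is not disclosed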
CF NFkB inh – inhibitors of PAF-induced NF-kB signaling, primary screen, cell-based, GFP fluorescence, uHTS; AID 588850, 2011; 0.86% of 360,000 active; KKLEB NF-kB-GFP reporter, GFP fluorescence overnight; inhibition, % at 5 µM;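 active means at least 50% inhibition at 5 µM, scaled per plate between neutral and stimulator controls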;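 further: PAF is a Pseudomonas aeruginosa culture filtrate used as stimulus; plate controls were PAF-stimulated DMSO wells for no effect and unstimulated DMSO wells for full effect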
* marks the source's active call; other numbers are inactive results; ? = inconclusive; . = no result given; ! = a repeat was not active.

SMILES	HIF-2a block	Peg3 promoter	KKLEB tox	TRPM1 prom inh	ABHD5-PLIN5 inh	CF NFkB inh
CC(C)(C)N(NC(=O)Nc1ccc(Cl)c(Cl)c1)C(=O)c1ccccc1	31	61*	-21	2	-2	39
C[n+]1c2n(c3ccccc31)N=C(c1cc(C(C)(C)C)c(O)c(C(C)(C)C)c1)CS2	2	86*	-26	0	12	36
Cc1ccccc1-c1nc2cc(NC(=O)C3CC3)ccc2o1	-296	-339	10	-58	-6	-25
Cc1ccccc1/C=C1\C(=O)Nc2ccc(F)cc21	-4	28	5	18	4	6
O=C(c1cccc(OCc2ccccc2)c1)N1CCOCC1	-35	-30	-9	-6	4	10
c1ccc(-c2nn(-c3ccccc3)[n+](-c3ccccc3)n2)cc1	-16	7	-8	62*	0	2
CCC(C(=O)N1CCC(N2CCCCC2)CC1)n1nc(C)c2sc3ccccc3c2c1=O (centres undefined)	6	-14	4	-5	2	-4
C#CCOCCOCCOCCNc1nc(N2CCN(C(=O)CCCCCCCCCCNC(=O)Cn3cc(C[C@@H](C)O)nn3)CC2)nc(N2CCN(C(=O)CCCCCCCCCCNC(=O)[C@H](CCCN=C(N)N)n3cc(C[C@@H](C)CC)nn3)CC2)n1	5	-1	7	?	55*	16
CC(=O)N1CCN(S(=O)(=O)c2ccc(S(=O)(=O)NC3CCCCC3)cc2)CC1	13	10	0	-9	-12	-5
CC1CC2C(C(O)CC3(C)C2CCC3(O)C(=O)CO)C2(C)C=CC(=O)C=C12 (centres undefined)	17	-22	11	-10	2	76*
COC(=O)c1c(NC(=O)COC(=O)c2ccc(Cl)cc2[N+](=O)[O-])sc2c1CCCCC2	5	71*	6	0	-2	3
COc1cc(NC(=O)Nc2nc(C(N)Cc3ccc(C(F)(F)F)cc3)cs2)cc(OC)c1OC (centres undefined)	2	92*	2	.	1	-1
O=C(N/N=C(\c1ccccc1)c1cccnc1)c1cccc(F)c1	3	53*	11	90*	-3	-23
N#CCCN(C(=O)COC(=O)CCc1nc2ccccc2c(=O)[nH]1)c1ccccc1F	7	1	-9	13	1	10
O=C(O)CCC(=O)Nc1cccc(-c2csc(-c3ccccc3)n2)c1	83*	-1	5	34	3	14
O=C(CN(Cc1ccccc1Cl)C(=O)CNS(=O)(=O)c1ccccc1)NCC1CCCO1 (centres undefined)	-4	-15	-3	-3	-1	3
COc1cccc(-c2nc(NC(C)C)c3ccccc3n2)c1O	14	37	-7	11	-4	6
CCC(C)(C(=O)NC1CCCC1)N(Cc1cccs1)C(=O)c1ccc2c(c1)OCO2 (centres undefined)	19	22	18	10	0	-13
CCOC(=O)c1c(C)[nH]c(C)c1C(=O)COC(=O)c1ccc([N+](=O)[O-])s1	-4	9	-3	76*	2	-2
Cc1ccoc1C(=O)N1CCCCC1C(=O)O (centres undefined)	19	17	0	5	1	-1
CC(C)(C)c1ccc(S(=O)(=O)/N=C2\C=C(NS(=O)(=O)c3ccccc3)C(=O)c3ccccc32)cc1	-10	29	-16	6	-7	82*
COC(=O)c1[nH]c(C)c(/C(O)=C2\C(=O)C(=O)N(CCN3CCOCC3)C2c2ccco2)c1C (centres undefined)	20	-4	4	6	-6	-13
CC(C)(C)c1ccc(/C=N/Nc2cccc(C(=O)O)c2)cc1	9	-43	-4	61*	-5	-4
CC(C)NS(=O)(=O)c1ccc(NC(=O)C(C)OC(=O)CCCOc2ccccc2)cc1 (centres undefined)	5	-13	-5	11	-10	2
CN(C)c1ccnc2c[cH-]cc12.[Fe].c1ccc(-[c-]2[c-](-c3ccccc3)[c-](-c3ccccc3)[c-](-c3ccccc3)[c-]2-c2ccccc2)cc1 (centres undefined)	7	96*	-28	10	0	28
O=C(O)COCC(=O)NCc1csc2ccccc12	20	-2	-6	8	3	-13
